Bioassay records as filed in PubChem BioAssay.
Compounds with a hit are over-represented: about 11% of the library has one in this group of screens.
Tau fluor cs = counter-screen for tau fibril formation inhibitors; tau K18 P301L Alexa594 fluorescence, heparin fibrillization; Potency, µM (highest dose often 57.7 µM), inactives show top-dose activity change, negative = decrease; 280,000 compounds, 0.93% hits; further: potency means the concentration at half of the fitted maximal effect; nearly all actives have a fitted effect of over 55% in size
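Human tau K18 P301L (15 uM unlabeled, 0.24 uM Alexa 594-labeled) in 100 mM sodium acetate pH 7 with 20 uM heparin, 6 hr at 37 C. ThT 30 uM added, 1 hr ambient; Alexa 594 FP and total fluorescence read at 555/632 nm.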
FBPA coupling cs = counter-screen for Giardia aldolase inhibitors: coupling enzyme system; AID 2472; activity change, negative = inhibition, % at 58.2 µM, hits read low; coupling enzyme system counterscreen, AmpLite Red fluorescence; 290,000 compounds, 0.67% hits; in the data active means activity change below about -30%
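Final compound at 57.5 uM, incubated 10 min at RT with coupling enzyme reagent (glyceraldehyde-3-phosphate), then 20 min with substrate and AmpLite Red detection. Fluorescence read at 525/598 nm; tests interference with the coupling assay, not aldolase inhibition.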
Sfp inh = inhibitors of Bacillus subtilis Sfp phosphopantetheinyl transferase; Q9F4F7; Biochemical Sfp PPTase activity, qHTS; Potency, µM, for inactives: largest response in the series, negative = inhibition, actives largely listed as inhibitors; 310,000 compounds, 3.5% hits; AID 1490;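 further: the enzyme is Sfp with the accession as filed and its product quenches rhodamine fluorescence; potency means the concentration at half of the fitted maximal effect; 0% = enzyme reaction without inhibitor and -100% = no enzyme wells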
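Compounds were incubated with enzyme (final 15 nM) for 15 min at room temperature before substrate addition started the reaction. Fluorescence at 525 nm excitation, 598 nm emission was recorded immediately and after 30 minutes.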
Tau ThT inhib = tau fibrillization inhibition (ThT binding). P10636. recombinant tau K18 P301L (four-repeat tau fragment), heparin-induced fibrillization, ThT fluorescence. Potency, µM (titrated, usually from 57.4 µM), for inactives: at the top dose activity, negative = inhibition, actives largely listed as inhibitors. 270,000 compounds, 2.1% hits. AID 1460; further: potency means the concentration at half of the fitted maximal effect; nearly all actives have a fitted effect of over 55% in size
Target sequence (P10636 561-689 P618L limits assumed): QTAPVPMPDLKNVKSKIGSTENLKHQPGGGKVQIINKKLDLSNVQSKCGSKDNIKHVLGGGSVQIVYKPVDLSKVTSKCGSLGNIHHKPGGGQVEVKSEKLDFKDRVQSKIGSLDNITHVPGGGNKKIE
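Heparin-induced (20 uM) aggregation of recombinant human K18 P301L tau, 15 uM unlabeled with 0.24 uM labeled, pH 7 acetate buffer, 6 hr at 37 C with compound. Fibrils quantified by 30 uM ThT fluorescence after 1 hr ambient incubation.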
Tau fibril FP = blocks human tau fibril formation measured by polarization. P10636. K18 P301L tau heparin fibrillization, Alexa594 FP, 6 h. Potency, µM (series often up to 57.7 µM), inactives show top-dose activity, negative = inhibition, usual class: inhibitors. 280,000 compounds, 0.39% hits. AID 1468; further: potency means the concentration at half of the fitted maximal effect; nearly all actives have a fitted effect of over 55% in size
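Human K18 P301L fragment (15 uM unlabeled plus 0.24 uM Alexa 594-labeled) in 100 mM sodium acetate pH 7 with compound, aggregation induced by 20 uM heparin for 6 hr at 37 C. ThT (30 uM) added for 1 hr, then Alexa 594 FP read.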
G9a block = inhibitors of human histone lysine methyltransferase G9a; 350,000 compounds, 8.8% hits; G9a H3K9 monomethylation, AlphaScreen, 2 h; Q96KQ7; Potency, µM (doses to about 102 µM), for inactives: top-dose activity, negative = inhibition, actives largely listed as inhibitors; further: potency means the concentration at half of the fitted maximal effect; nearly all actives have a fitted effect of over 75% in size
Target sequence (Q96KQ7 913-1193 limits assumed): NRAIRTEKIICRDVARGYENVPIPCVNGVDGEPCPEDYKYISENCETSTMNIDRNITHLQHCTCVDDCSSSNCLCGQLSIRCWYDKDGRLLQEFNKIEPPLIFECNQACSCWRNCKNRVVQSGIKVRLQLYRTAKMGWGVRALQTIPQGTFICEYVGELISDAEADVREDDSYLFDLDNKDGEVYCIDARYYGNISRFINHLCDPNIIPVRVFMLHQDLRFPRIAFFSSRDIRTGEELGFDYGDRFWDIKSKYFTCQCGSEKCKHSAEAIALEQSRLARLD
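Signal arises when biotinylated H3K9 peptide, once monomethylated, bridges streptavidin donor and antibody-captured acceptor beads. Enzyme at 20 nM was preincubated 15 min with test compounds; peptide 500 nM and SAM 20 uM then reacted for 2 h.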
An asterisk follows results filed as active; ? = inconclusive; · = not tested or not shown; ! = not confirmed by another sample; [ ] = remark or other dose. Unless noted, the call rests on the fitted dose curve; in most records, active means well fitted curve in the direction sought with a large enough effect; inconclusive means small, poorly fitted or top-dose-only effect, or another doubt; inactive means no such curve, though single readings can be large; an effect the other way counts as inactive or inconclusive. Unless noted, on the % scale 0 is the no-effect control and ±100 the full control effect.

SMILES | Tau fluor cs | FBPA coupling cs | Sfp inh | Tau ThT inhib | Tau fibril FP | G9a block
CCOc1ccccc1NC(=O)CCS(=O)(=O)c1ccc(OC)cc1 | -3% | -1 | 12% | 2% | -4% | -38%
Cc1nc2ccc(NC(=S)NC3CCCCC3)cc2nc1C | ? | -35* | -2% | ? | 2% | -9%[59 µM]
O=C(CN1CCN(C2CCCCC2)CC1)Nc1ccccc1-c1ccccc1 | -10% | -5 | ? | ? | -1% | ?
O=C(Nc1ccc(S(=O)(=O)NCc2ccco2)cc1)C1CCCCC1 | -16% | 2 | -19% | -16% | -8% | 45µM*
Cc1cccc(OCCNc2cc(N3CCOCC3)ccc2[N+](=O)[O-])c1 | ? | -2 | 13% | 7.9µM* | -3% | 10µM*
Oc1c(Br)cc(C=Nc2ccc3nc(-c4ccccc4)[nH]c3c2)c(O)c1Br | 4.5µM*[quencher] | -25 | 56µM* | 4.5µM* | ? | 28µM*
Cc1ccc(S(=O)(=O)NC(=O)Nc2ncc3c(n2)CC(c2ccco2)CC3=O)cc1 (centres undefined) | 1% | 0 | -9% | -7% | -5% | 18µM*
CC1=C(C(N)=O)C(c2cccc(C)c2)n2nc(-c3cccc(C)c3)nc2N1 (centres undefined) | -9% | · | · | 2% | -12% | ?
COc1ccccc1-c1nc(S(=O)(=O)c2ccccc2)c(N2CCCCC2)o1 | · | -3 | ? | · | · | 25µM*
COc1ccc(-c2cc3ncc(C)n3c(Nc3ncccc3C(N)=O)n2)cc1OC | · | · | · | · | · | 19µM*
O=C(Cn1c(-c2cccs2)cc2ccccc21)N1CCN(c2ccc(Cl)cc2)CC1 | -13% | · | · | 1% | -3% | 9%[59 µM]
Cc1ccc(NC(=O)C2CC(=O)N(C(C)C)C2)cc1C (centres undefined) | · | 0 | 22% | · | · | -1%[0.501 µM]
C[C@@H](C[N+](C)(C)C)OC(N)=O | · | 0 | 6% | · | · | 11%[21.5 µM]
Cc1ccc(-c2nc3ccccn3c2Nc2ccc3c(c2)OCO3)cc1 | ? | · | · | ? | ? | 10µM*
Cc1c(C(=O)NCc2ccc3c(c2)cc(C)n3C)cccc1[N+](=O)[O-] | -16% | 1 | 1% | -6% | -2% | ?
Nc1nc(-c2ccccc2)c(N=Nc2cccc3ccccc23)s1 | 3.2µM*[quencher] | -6 | 13% | 2.8µM* | 18µM* | 10µM*
CC1=NN(c2ccc(Cl)c(C(=O)O)c2)C(=O)C1 | -6% | 5 | 13% | -20% | 2% | 50µM*
CCOc1cc(/C=N/NC(=O)c2ccccn2)ccc1OC(=O)c1cccs1 | · | -1 | -5% | · | · | 7%
COc1cccc(CNC(=O)N2CCc3c(sc4c3CCCC4)C2c2ccc(F)cc2)c1 (centres undefined) | -13% | · | · | -4% | -3% | -5%[59 µM]
Cc1cccc(OCC(=O)NC2CCCC2)c1 | · | 0 | -3% | · | · | 6%
CCOC(=O)c1c(NC(=O)c2ccc(S(=O)(=O)N3CCOCC3)cc2)sc2c1CCN(C)C2 | 0% | -8 | -21% | -5% | 3% | 50µM*
Cc1ccc(NCc2nnc(SCC(=O)Nc3cccc(O)c3)n2CC2CCCO2)c(C)c1 (centres undefined) | -14% | -3 | -10% | -2% | -4% | 56µM*
CCCC1CCc2[nH]nc(C(=O)NN)c2C1 (centres undefined) | · | · | · | · | · | 1%[2.33 µM]
Cc1c(C)c2cc3c(c(C)c2oc1=O)OCN(CCc1ccc(F)cc1)C3 | -10% | · | · | -2% | -2% | 12%[59 µM]
CCNC(=S)N/N=C(\C)c1ccc2ccccc2c1 | -18% | -5 | 2% | ? | 2% | ?
SMILES | Tau fluor cs | FBPA coupling cs | Sfp inh | Tau ThT inhib | Tau fibril FP | G9a block
Cc1cn(CCC(=O)Nc2ccc(N3CCOCC3)cc2)c2ccccc12 | -17% | -2 | -3% | ? | ? | 45µM*
C=CCN=C1NN=C(c2ccc3c(c2)OCCO3)CS1 | 1% | 1 | 1% | ? | -2% | 40µM*
Cc1cccc(C)c1NS(=O)(=O)c1ccc2c(c1)[C@H]1C=CC[C@H]1[C@@H](c1ccc(Cl)cc1)N2 | ? | · | · | ? | -2% | 3.5µM*
O=C(CCCCC(=O)NC1CCCC1)NC1CCCC1 | 11% | 2 | 20% | 7% | 8% | -26%[59 µM]
CCOc1cc(CNC(=O)c2ccc(C)c(NC(=O)c3nsc4ccccc34)c2)ccc1OC | -13% | · | · | -2% | 6% | -29%[59 µM]
COc1ccccc1CNC(=O)CSc1ncc2c(n1)-c1cc(Cl)ccc1N(Cc1ccccc1)S2(=O)=O | -20% | · | · | 5% | -6% | -3%[59 µM]
CCCNc1c(NS(=O)(=O)c2cccs2)c(=O)oc2ccccc12 | · | 0 | 5% | · | · | 19%
CCN(C(=O)Cn1c(=O)oc2ccccc21)c1ccc(C)c(C)c1 | · | 0 | 3% | · | · | -4%
O=C(O)c1cc(Cl)c(Cl)cc1C(=O)NCc1ccco1 | · | 4 | 9% | · | · | ?
Cc1nc2ccccc2c(=O)n1NC(=O)CCC(=O)O | -1% | 3 | 10% | -9% | 4% | -20%
C=CCn1c(-c2csc3ccccc23)n[nH]c1=S | -14% | 0 | -6% | ? | 7% | ?
COc1ccc(C2C(=O)N(C3CCC(C)CC3)CC(=O)N2Cc2ccc(C)cc2)cc1OC (centres undefined) | -1% | · | · | -5% | 8% | 6%[59 µM]
O=C1CN2NC(=S)N(c3ccccc3)C2=CN1c1ccc(Cl)cc1 | 1% | 0 | 16% | 4% | -5% | ?
COc1ccc(CNC(=O)CN(c2ccc(C(C)C)cc2)S(=O)(=O)c2c(C)noc2C)cc1 | · | · | 0% | · | · | ·
COc1ccc(-c2cn3c(n2)sc2cc(C(=O)Nc4c(C)cccc4C)ccc23)cc1 | -12% | · | · | -13% | 6% | -35%[59 µM]
CN1CCN(C(CNC(=O)C(=O)Nc2cccc(Cl)c2)c2ccc3c(c2)OCO3)CC1 (centres undefined) | -4% | · | · | -4% | 4% | -5%[59 µM]
Cc1cc(S(=O)(=O)Nc2cc3c(cc2NCc2ccccc2)n(C)c(=O)n3C)ccc1F | ? | · | · | ? | -7% | 14µM*
Cc1ccc(-c2nc(CS(=O)CC(=O)NCc3ccc4c(c3)OCO4)c(C)o2)cc1 (centres undefined) | · | 0 | -1% | · | · | ?
Cc1[nH][nH]c(=O)c1C(c1c(C)[nH][nH]c1=O)c1cn(Cc2cccc3ccccc23)c2ccccc12 | ? | -51* | -15% | 10µM* | ? | 45µM*
CCN(CC)c1ccc(NC(=O)CSc2nc3nc(C)cc(C)c3c(=O)[nH]2)cc1 | · | · | · | · | · | 40µM*
COc1ccc(CN2CCC(C(=O)Nc3ccc(Oc4cccnc4)cc3)CC2)cc1 | · | · | 9% | · | · | 35µM*
CC(CCc1ccccc1)NC(=O)CNC(=S)N(Cc1cccs1)C1CCCC1 (centres undefined) | -19% | 2 | ? | -17% | -1% | -8%
